# An excerpt weighted towards active compounds, which were near 21% of everything screened.
# Pf growth 48h – inhibits P. falciparum growth in the first generation, 48 h | 5.9% of 310,000 active | P. falciparum luciferase growth in erythrocytes, 48 h | AID 504832 | Potency, µM (highest dose often 28.7 µM), usual class: inhibitors
#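 Luminescence readout; reporter = integrated firefly luciferase in P. falciparum. RBC culture at 2% hematocrit, 0.1% parasitemia final, 37 C/5% CO2; decreased signal taken as growth inhibition.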
# CHX counter – affects cycloheximide protein synthesis inhibition readout, counter-screen; 12% of 300,000 active; cell reporter, cycloheximide protein synthesis inhibition counterscreen; max response, %; in the data active means max response mostly above about 13%, no sharp cut-off; inactive means mostly below about 14%; further: read at 38.3 µM for the half of the compounds with a filed dose
# Shiga inhibitor – inhibitors of Shiga toxin in Vero cells | Vero cells, Shiga toxin protein synthesis inhibition reporter | inhibition, % at 38.7 µM | 9.2% of 290,000 active | AID 2315; in the data active means inhibition mostly above about 28%, no sharp cut-off; inactive means mostly below about 43%
# AMA1 RON2 block – inhibitors of Plasmodium falciparum AMA1-RON2 interaction. AID 720542. AlphaScreen AMA1-biotinylated RON2 peptide binding. 0.2% of 360,000 active. Potency, µM (top dose mostly 58.2 µM), most hits filed as inhibitors; further: nearly all actives have a fitted effect of over 45% in size
#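 AMA1 (3D7) with his tag at 25 nM final met compounds first, then biotinylated RON2 peptide at 25 nM; detection used donor plus acceptor beads, 10 µg/mL apiece, read by AlphaScreen after 30 min at room temperature.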
# Pf growth 96h – P. falciparum growth inhibition at 96 hour, primary screen for plastid delayed-death inhibitors | Potency, µM (doses to about 28.7 µM), hits mostly inhibitors | 6.9% of 320,000 active | P. falciparum luciferase reporter growth, 96 h | AID 504834
#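 Two-generation exposure (96 h) targets delayed-death phenotype. Reporter parasites carrying integrated firefly luciferase, in red cells at 2% hematocrit and 0.05% parasitemia final, kept at 37 C, 5% CO2; luminescence loss indicates inhibition.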
# HCV inh – HCV inhibition. Huh7.5.1 HCVcc-Cre infection, luciferase reporter, 44 h. Potency, µM (titrated, usually from 41.8 µM), hits mostly inhibitors. 3.4% of 340,000 active. AID 651820
#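 A cell-based infection assay in which seeded cells (1,000 per well) receive test compound after 4 h, are inoculated with HCVcc-Cre at approximately 0.5 moi, and are incubated 44 h before luminescence detection.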
# A number is an active result; – = inactive; ? = inconclusive; · = no result given; ! = not active in a repeat; [ ] = remark or other dose. Unless noted, the call rests on the fitted dose curve; in most records, active means well fitted curve in the direction sought with a large enough effect; inconclusive means small, poorly fitted or top-dose-only effect, or another doubt; inactive means no such curve, though single readings can be large; an effect the other way counts as inactive or inconclusive.
SMILES,Pf growth 48h,CHX counter,Shiga inhibitor,AMA1 RON2 block,Pf growth 96h,HCV inh
Cc1nc(NC(=O)c2ccccc2)sc1C,–,27,·,–,–,–
COCCN1C(=O)COc2ccccc2C1C(=O)Nc1c(C)cccc1C (centres undefined),·,·,·,–,·,·
CCN1CCN(CCCOc2ccc(Cl)cc2Br)CC1,?,–,–,?,?,?
COc1ccc(OC)c(NC(=O)CCN2C(=O)c3ccccc3C2=O)c1,–,–,–,–,?,–
COC(=O)c1cc2c(ccn2-c2ccc(F)cc2)n1Cc1ccc(C#N)cc1,?,–,–,?,–,?
O=C1NC(=O)C(=Cc2cccc(OCCOc3ccccc3)c2)C(=O)N1,–,44,65,–,–,–
CCn1cc(C2=NC(CCSC)CO2)c2ccccc21 (centres undefined),–,18,–,–,–,?
COC(=O)C1=C(c2ccc(OCc3ccccc3)cc2)C[C@@H]2CC[C@H]1N2C(=O)NCc1ccc(C(C)(C)C)cc1,·,·,·,–,·,·
COc1ccc(Cc2nccc3cc(OC)c(OC)cc23)cc1OC,?,–,–,–,?,3.2µM!
Cc1cccc(C(=O)NC2CCCCCCC2)c1,·,45,78,–,–,–
CC(=O)c1ccc(-c2c(CCO)sc3ccccc23)cc1,·,·,·,–,·,·
C=CC(C)(O)CC/C=C(\C)CCC=C(C)C (centres undefined),–,·,·,·,–,·
O=c1c2ccccc2nc(-c2ccco2)n1-c1nc2ccccc2s1,–,–,–,–,1.04µM,–
CCOc1ccc(/C=C2\SC(=O)N(c3ccc(O)cc3)C2=O)cc1OC,–,20.0,–,–,–,–
CCOC(=O)c1ccc(NC(=O)c2ccc[n+]([O-])c2)cc1,–,–,–,–,–,–
NC(=O)CC(NC(=O)Cc1cccc2ccccc12)c1ccc(N2CCN(c3ccc(F)cc3)CC2)c([N+](=O)[O-])c1 (centres undefined),?,–,–,–,?,–
CC(C)c1cccc(-c2csc(C(O)c3cccc(Cl)c3)n2)c1 (centres undefined),·,·,·,–,·,·
COc1ccc(C)cc1NC(=O)c1cc2c(s1)CCC2,–,20,–,–,?,–
CC1(C(=O)NS(=O)(=O)c2ccc(Br)cc2)CCN1C(=O)Cc1ccsc1 (centres undefined),·,·,·,–,·,·
CCc1cccc2c1NC(=O)[C@]21[C@@H]2C(=O)N(Cc3ccccc3)C(=O)[C@@H]2[C@@H]2CCCN21,9.3µM,–,–,–,–[5.75 µM],–
Cc1ccc2nc3cc([N+](=O)[O-])cc([N+](=O)[O-])c3cc2c1,?,68,134,–,?,?
COC(=O)C1C2CC(C(Br)C2Br)C1C(=O)O (centres undefined),·,·,·,–,·,–
O=C(COC(=O)c1cc(=O)[nH]c2ccccc12)Nc1ccc(F)cc1,·,·,·,–,·,–
Cc1ccc(S(=O)(=O)N(CCCO)CC(O)CON=C2c3ccccc3-c3ccccc32)cc1 (centres undefined),?,–,–,–,9.3µM,10µM
O=C(OCCCOC(=O)c1ccc([N+](=O)[O-])o1)c1ccc([N+](=O)[O-])o1,13.1µM,·,·,–,–,–
SMILES,Pf growth 48h,CHX counter,Shiga inhibitor,AMA1 RON2 block,Pf growth 96h,HCV inh
Cc1cccc(CC(=O)NCC2CCCCC2)c1,–,31,93,–,?,–
CN(C)S(=O)(=O)n1cc(/C=C(\NC(=O)c2ccccc2F)C(=O)N2CCCCC2)c2ccccc21,·,·,·,–,·,·
O=C(Nc1ccc2[nH]ncc2c1)c1cccc(F)c1,–,29,65,–,–,–
CCCNC(=O)[C@H](Cc1c[nH]c2ccccc12)NC(=O)c1ccccc1Cl,–,25.4,–,–[2.32 µM],–,–
COc1ccc(S(=O)(=O)N(C)c2ccc(C(=O)NCC3CCCO3)cc2)cc1OC (centres undefined),?,–,–,–,?,–
CCCCN(C=O)c1c(CC)nc2ccc(C(=O)NCc3cccs3)cn12,·,·,·,–,·,·
COc1ccccc1C(=O)CSc1ccccn1,–,27.1,94.3,–,–,–
C/C(=C\C(=O)c1ccccc1)Nc1ccc(Br)c(Cl)c1,–,23,–,–,–,–
CN(C)S(=O)(=O)c1ccc(N2CCCC2)c(C(=O)N2CCN(S(=O)(=O)c3ccc(F)c(F)c3)CC2)c1,·,·,·,–,·,–
C/C(=C\C(=O)c1ccc(Br)cc1)Nc1ccc(Cl)cc1,–,–,36,–,–,–
CN(Cc1cn(Cc2ccc(Cl)cc2)nn1)C1CN(Cc2cn(Cc3ccc(Cl)cc3)nn2)S(=O)(=O)C1 (centres undefined),·,·,·,–,·,·
Cn1c(=O)c2[nH]c(Cc3cccc4ccccc34)nc2n(C)c1=O,·,·,·,–,·,–
O=C(NC1CCN(S(=O)(=O)c2cccc(Cl)c2)CC1)C1CCCCC1,–,–,–,–,–,–
O=C1c2ccccc2-n2c1nc1ccccc1c2=O,0.329µM,–,52.3!,–,0.0037µM,–
COc1cccc(-c2csc(N3CCN(CC(=O)NNC(=O)c4ccc(Cl)cc4)CC3)n2)c1,–,–,–,–,?,–
Cc1ccc(Cc2c(-c3cccc(Cl)c3)nc3c(C)cc(Br)cn23)cc1,·,·,·,–,·,·
CC(=O)N(Cc1ccccc1C)c1cccc(C)c1C,?,–,–,–,?,–
O=C(C1CCC(C(=O)N2CCc3ccccc32)CC1)N1CCc2ccccc21 (centres undefined),–,–,–,–,8.3µM,–
O=C(NNC(=O)c1ccc(Br)o1)c1csc(N2CCOCC2)n1,–,·,·,–,–,–
CC/C(=N\OC(=O)c1ccc(OC(C)C)cc1)c1ccc(C)cc1,·,–,–,–,14.7µM,–
O=C(C1CCCN(S(=O)(=O)c2ccc(Br)s2)C1)N1CCN(c2ccccc2)CC1 (centres undefined),8.28µM,–,–,?,–,10µM
O=S(=O)(Nc1ccc2c(c1)OCCO2)c1cccc2nsnc12,·,49,77,–,?,–
Cc1ccccc1Nc1nnc(SCc2cc(=O)n3ccsc3n2)s1,13.1µM,–,–,–,16.5µM,–
S=c1[nH]cnc2sc(Nc3ccccc3)nc12,–,–,–,–,?,–
O=S(=O)(Nc1ccccc1)c1cccc2nsnc12,–,–,–,–,8.3µM,–
O=C(N[C@@H](Cc1c[nH]c2ccccc12)C(=O)NC1CC1)c1ccccc1Cl,–,46.6,–,–,–,–
O=C(CCS(=O)(=O)c1ccccc1)NC1CCCCC1,–,59,90,–,?,–
Cn1c(N)c(C(=O)CSc2nnc(C3CC3)n2N)c(=O)n(C)c1=O,–,·,·,–,–,–
